# Screening results as filed in PubChem.
# Anesthetic bind: candidate novel general anesthetic via apoferritin binding; P02791; apoferritin/1-aminoanthracene competitive binding, fluorescence; Potency, µM (series often up to 77.5 µM), for the others: at the top dose activity change, negative = displacement, hits mostly inhibitors; AID 485281; 0.074% of 350,000 active; also: potency is read from the fitted curve at half-maximal effect; % is scaled to controls: 0 for no effect and ±100 for the full control effect; nearly all actives have a fitted effect of over 20% in size
# Target sequence (P02791 2-175 limits assumed): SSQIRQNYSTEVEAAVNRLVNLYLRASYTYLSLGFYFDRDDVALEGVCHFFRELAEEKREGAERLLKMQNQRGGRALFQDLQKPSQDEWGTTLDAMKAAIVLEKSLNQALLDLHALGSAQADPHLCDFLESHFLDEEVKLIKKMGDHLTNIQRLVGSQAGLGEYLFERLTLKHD
#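 Apoferritin-based anesthetic binding model; compound displacement of fluorescent 1-AMA measured as endpoint fluorescence after 10 minutes at room temperature, scaled to free-ligand and complex controls.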
# aSyn rescue: alpha-synuclein toxicity inhibition in yeast; Potency, µM (series often up to 46.1 µM), inactives show at the highest dose growth rescue (activation), actives largely listed as activators; 0.14% of 370,000 active; Yeast expressing alpha-synuclein, growth rescue, BacTiter-Glo, 24 h; also: potency is read from the fitted curve at half-maximal effect; % of control where 0% means no effect; nearly all actives have a fitted effect of over 65% in size
#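 Galactose-induced alpha-syn yeast (OD600=0.02, raffinose-pregrown) + pinned cpd, 24 hr, 30 deg C; growth by BacTiter-Glo luminescence. Growth restoration scores as activation.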
# Mito fusion act: mitochondrial division inhibition or fusion activation | AID 485298 | S. cerevisiae fusion-defective mutant growth rescue, CellTiterGlo 48 h | 0.23% of 320,000 active | Potency, µM (top dose mostly 46.1 µM), inactives show at the top dose growth rescue (activation), usual class: activators; also: potency is read from the fitted curve at half-maximal effect; % of control where 0% means no effect; nearly all actives have a fitted effect of over 45% in size
#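 Growth-rescue viability read-out: after 48 h at the non-permissive 37C in glycerol/ethanol YPEG, yeast mitochondrial fusion mutants are measured by CellTiterGlo luminescence; compounds (23 nl pinned per well) restoring growth score as division inhibitors or fusion activators.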
# CCT chaperon mod: changes cytosolic chaperonin activity; 0.3% of 360,000 active; AID 651819; purified chaperonin ATPase assay, HTRF ADP detection, 30 min; activity change, % (test concentration not listed), hits read low; in the data active = activity change below about -30%; also: % is scaled to controls: 0 for no effect and ±100 for the full control effect
#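 TRiC (40 or 20 nM final, by batch activity) in 30 mM Tris pH 7.4, 100 mM KCl, 5 mM MgCl2, 1 mM DTT was treated with compound at 76 uM single dose, then 10 uM ATP, 30 min at 37 °C. ADP was read by HTRF Transcreener.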
# TDP-43 yeast inh: rescues yeast growth from TDP-43 toxicity | 1.8% of 410,000 active | TDP-43 expressing yeast growth rescue, BacTiter-Glo, 24 h | Potency, µM (series often up to 46.1 µM), for inactives: at the top dose growth rescue (activation), most hits filed as activators; also: potency is read from the fitted curve at half-maximal effect; % of control where 0% means no effect; nearly all actives have a fitted effect of over 50% in size
#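 Yeast cells expressing TDP-43 under galactose induction are exposed to compounds for 24 hr at 30 deg C. BacTiter-Glo luminescence measures growth, so protective compounds score as activators.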
# Akt phos inh: blocks phosphorylation of Akt; 0.32% of 360,000 active; AID 651550; Neuro2A IGF-stimulated pAkt S473 HTRF, 20 min; stronger effect = lower value; activity change, % for hits at 50 µM; in the data active = activity change below about -80%; inconclusive = mostly about -51% to -80%; also: % is scaled to controls: 0 for no effect and ±100 for the full control effect
#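 Neuro2A cells (4,500/well, DMEM with 0.5% FBS) were treated with compound at a single 50 µM final concentration, stimulated with 6 nM IGF for 20 min at 37 °C, and lysed. Phospho-Akt Ser473 was read by HTRF as 665/615 ratio ×10^4.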
# Active calls of the source: *; i = inactive; ? = inconclusive; nt = no result given; ! = not active in a repeat; [ ] = remark or other dose. An excerpt weighted towards active compounds, which were near 2.5% of everything screened. Unless noted, calls follow the shape of the dose curve; as a rule, active = well fitted curve in the direction sought with a large enough effect; inconclusive = small, poorly fitted or top-dose-only effect, or another doubt; inactive = no such curve, though single readings can be large; an effect the other way counts as inactive or inconclusive.
SMILES,Anesthetic bind,aSyn rescue,Mito fusion act,CCT chaperon mod,TDP-43 yeast inh,Akt phos inh
COc1ccc(Nc2ncnc3sc4c(c23)CCCC4)cc1,-14.7%,-6.9%,nt,nt,20µM*,nt
COc1ccc(-c2nnc(SCC(=O)N(C)Cc3ccccc3)o2)cc1OC,-17.8%,nt,nt,nt,7.9%,nt
Cc1nnc(Sc2cc(NCCCO)c([N+](=O)[O-])c3nonc23)s1,-19.7%,4.5%,-5.0%,-0.7,-34.7%,i
O=C(CN1CCc2ccccc21)NCc1ccc2c(c1)OCO2,-2.7%,15.2%,0.5%,-0.8,27.9%,i
CCCNc1nc(Nc2ccc(C)c(Cl)c2)c2cnn(C)c2n1,-1.7%,0.9%,-7.2%,-0.9,?,i
CC(C)(C)c1ccc(S(=O)(=O)Nc2noc3ccccc23)cc1,6.1%,-11.4%,30.1%,-2.6,20µM*,i
COc1ccc(Nc2cc(C(=O)NCCCN3CCN(c4ccc(OC)cc4)CC3)c3ccccc3n2)cc1,46.8%,nt,nt,nt,13.6%,nt
COc1cccc(CNC(=O)c2c(C)nn(-c3cccc(C)c3)c2-n2cccc2)c1,-2.2%,nt,nt,nt,35.5µM*,nt
O=S(=O)(Nc1cccc2ccccc12)c1ccc2ccccc2c1,nt,20µM*,nt,nt,nt,nt
COc1ccc(C2=NN(C(=O)CSc3nc4ncc(Cl)cc4[nH]3)C(c3ccco3)C2)cc1 (stereo not drawn),-16.3%,0.1%,11.0%,0.9,35.5µM*,i
CCN(CC)c1ccc(/C=N/NC(=O)c2ccc(O)cc2)cc1,15.7%,nt,nt,nt,nt,nt
O=C(NC(=S)Nc1ccc(N2CCCCC2)c(Cl)c1)c1cccs1,nt,-17.6%,nt,-6.0,35.5µM*,i
COc1ccc(-c2ccc(C(=O)NCc3ccc(N(C)C)cc3)c3occc23)c(C)c1,nt,-1.3%,nt,-2.7,17.8µM*,i
Cc1ccccc1Nc1c(-c2ccncc2)nc2ccc(Br)cn12,-3.6%,18.5%,16.1%,-0.8,-2.5%,i
Cc1cccc(-c2nnn3c2nc(NCc2ccccc2)c2ccccc23)c1,41.0%,nt,nt,nt,15.6%,nt
Cc1c(O)ccc2c1OC(C)(C)CC2,nt,-5.6%,nt,nt,nt,nt
Cc1cc(NC(=O)c2ccc(Cl)cc2Cl)n(-c2ccccc2)n1,nt,-4.6%,nt,-1.1,20µM*,i
Cc1ccc(NC(=O)c2ccc(NC(=O)C3CCCC3)cc2)c(C)c1,nt,0.5%,nt,nt,nt,nt
O=C(NCc1cccc(Cl)c1)c1ccc(-n2cncn2)c2ccoc12,nt,3.1%,nt,-1.8,35.5µM*,i
COc1cc(-c2ccno2)ccc1S(=O)(=O)N1CCN(c2ccccc2)CC1,-10.2%,nt,nt,nt,11.2µM*,nt
COc1cccc(CSc2nnc(CSc3nc4nc(C)cc(C)n4n3)s2)c1,?,2.4%,14.8%,1.6,20µM*,nt
C/C(=N\Nc1nc(C)c(C)s1)c1ccc([N+](=O)[O-])cc1,-18.1%,-6.7%,2.1%,-1.7,12.6µM*,i
O=C(c1ccc(Cl)cc1)N1CCN(C(=O)c2ccco2)CC1,-4.0%,2.5%,-0.5%,-15.5,-4.3%,i
CCn1c(SCC(=O)NCc2ccco2)nnc1-c1cccc(N(C)C)c1,nt,3.7%,nt,nt,nt,nt
Cc1cc(NC(=O)C2CCCO2)ccc1Br (stereo not drawn),-7.6%,3.2%,0.6%,-107.3*,8.0%[9.22 µM],i
SMILES,Anesthetic bind,aSyn rescue,Mito fusion act,CCT chaperon mod,TDP-43 yeast inh,Akt phos inh
O=S(=O)(NCc1ccc(Cl)cc1)c1ccc2[nH]c3c(c2c1)CCCC3,37.9%,nt,nt,nt,-73.9%,nt
COc1cc(N(C)C)c(OC)cc1/C=C1\C=Cc2ccccc21,nt,-8.3%,nt,nt,nt,nt
CCN(CC)c1cc(C)c2cc(NC(=O)/C=C/c3cc(OC)c(OC)c(OC)c3)ccc2n1,-0.4%,nt,nt,nt,19.9%,nt
CC(O)(c1ccc(F)c(F)c1)c1nc(-c2cnc3ccccc3c2)cs1 (stereo not drawn),nt,-24.3%,nt,3.4,?,i
O=c1oc2ccccc2cc1-c1nc(-c2cccs2)cs1,5.4%,-0.9%,2.1%,-3.7,-19.1%,i
COc1ccc(C2(C(=O)NCCc3ccccc3)CCCC2)cc1,-20.2%,9.2%,?,-4.0,20.1%,i
COc1cc(C(O)c2nc(-c3ccccc3)cs2)ccc1F (stereo not drawn),nt,?,nt,-0.2,0.0%,i
COc1ccc(C2CC(=O)N(Cc3ccc(F)cc3)c3ccccc3S2)cc1 (stereo not drawn),118.1%,11.4%,nt,nt,15.8µM*,nt
Cn1ccc2c(-c3ccc(F)nc3)cc3c(c21)C1CCC3O1 (stereo not drawn),nt,1.0%,nt,1.8,?,i
O=C1Nc2ccccc2C(=O)C1(Cl)Cc1ccccc1 (stereo not drawn),3.9%,-51.8%,5.2%,0.4,35.5µM*,i
CCOc1cc(-c2nc3ccccc3s2)ccc1O,-8.0%,3.2%,-6.4%,-0.5,12.6µM*,i
COc1ccc2c(CC(=O)Nc3nc(C)cs3)coc2c1,-13.8%,-16.7%,-1.4%,0.2,12.6µM*,i
O=c1cc(COn2nnc3ccc(C(F)(F)F)cc32)nc2sccn12,-12.8%,12.2%,4.4%,1.5,10µM*,i
Cc1ccccc1-c1nc(CN2CCC(C(=O)NCc3ccccc3Cl)CC2)c(C)o1,-1.1%,nt,nt,nt,7.4%,nt
CCC1Nc2ncnc(N3CCc4ccccc4C3)c2N(Cc2ccc(Br)cc2)C1=O (stereo not drawn),nt,?,nt,-1.1,35.5µM*,i
CCOC(=O)c1c(NC(=O)c2ccccc2Cl)sc2c1CCc1ccccc1-2,52.3%,-23.8%,11.2µM*,-0.8,-31.9%,i
Brc1c(-c2ccccc2)nc2n1Cc1ccccc1-2,-15.3%,?,-4.8%,3.7,12.6µM*,i
O=C(CNC(=O)c1ccccc1)OCC(=O)c1ccc2ccccc2c1,nt,0.8%,nt,nt,nt,nt
O=C(Nc1ccc(-c2nc3ccccc3s2)cc1)C1=COCCO1,-1.1%,-11.2%,0.6%,-0.9,-17.6%,i
N#Cc1ccc(NC(=O)COC(=O)C2CCC2)cc1,nt,-5.4%,nt,-2.0,?,i
